Measurements taken from PubChem BioAssay.
The source made the active and inactive calls. No rule for the calls is given here.

Tests used:
[1] = tested on: Botulinum neurotoxin type F light chain protease (Clostridium botulinum); test: Botulinum neurotoxin type F light chain protease inhibition, multiplex microsphere flow cytometry, validation set (AID 588459); settings: multiplex microsphere protease substrate cleavage assay, at 10 µM, stronger effect = higher value
[2] = target: Botulinum neurotoxin type A (Clostridium botulinum) (UniProt P0DPI0); test: BoNT/A light chain protease inhibitors, biochemical, multiplex microsphere flow cytometry, validation set (AID 588460); settings: at 10 µM, stronger effect = higher value
[3] = target: Lethal factor (Bacillus anthracis) (UniProt P15917); test: Lethal factor protease inhibitors, Bacillus anthracis, multiplex microsphere cleavage assay, validation set (AID 588461); settings: flow cytometry, at 10 µM, stronger effect = higher value

Measured: inhibition

Botulinum neurotoxin type A (Clostridium botulinum), sequence (P0DPI0 whole entry, looked up): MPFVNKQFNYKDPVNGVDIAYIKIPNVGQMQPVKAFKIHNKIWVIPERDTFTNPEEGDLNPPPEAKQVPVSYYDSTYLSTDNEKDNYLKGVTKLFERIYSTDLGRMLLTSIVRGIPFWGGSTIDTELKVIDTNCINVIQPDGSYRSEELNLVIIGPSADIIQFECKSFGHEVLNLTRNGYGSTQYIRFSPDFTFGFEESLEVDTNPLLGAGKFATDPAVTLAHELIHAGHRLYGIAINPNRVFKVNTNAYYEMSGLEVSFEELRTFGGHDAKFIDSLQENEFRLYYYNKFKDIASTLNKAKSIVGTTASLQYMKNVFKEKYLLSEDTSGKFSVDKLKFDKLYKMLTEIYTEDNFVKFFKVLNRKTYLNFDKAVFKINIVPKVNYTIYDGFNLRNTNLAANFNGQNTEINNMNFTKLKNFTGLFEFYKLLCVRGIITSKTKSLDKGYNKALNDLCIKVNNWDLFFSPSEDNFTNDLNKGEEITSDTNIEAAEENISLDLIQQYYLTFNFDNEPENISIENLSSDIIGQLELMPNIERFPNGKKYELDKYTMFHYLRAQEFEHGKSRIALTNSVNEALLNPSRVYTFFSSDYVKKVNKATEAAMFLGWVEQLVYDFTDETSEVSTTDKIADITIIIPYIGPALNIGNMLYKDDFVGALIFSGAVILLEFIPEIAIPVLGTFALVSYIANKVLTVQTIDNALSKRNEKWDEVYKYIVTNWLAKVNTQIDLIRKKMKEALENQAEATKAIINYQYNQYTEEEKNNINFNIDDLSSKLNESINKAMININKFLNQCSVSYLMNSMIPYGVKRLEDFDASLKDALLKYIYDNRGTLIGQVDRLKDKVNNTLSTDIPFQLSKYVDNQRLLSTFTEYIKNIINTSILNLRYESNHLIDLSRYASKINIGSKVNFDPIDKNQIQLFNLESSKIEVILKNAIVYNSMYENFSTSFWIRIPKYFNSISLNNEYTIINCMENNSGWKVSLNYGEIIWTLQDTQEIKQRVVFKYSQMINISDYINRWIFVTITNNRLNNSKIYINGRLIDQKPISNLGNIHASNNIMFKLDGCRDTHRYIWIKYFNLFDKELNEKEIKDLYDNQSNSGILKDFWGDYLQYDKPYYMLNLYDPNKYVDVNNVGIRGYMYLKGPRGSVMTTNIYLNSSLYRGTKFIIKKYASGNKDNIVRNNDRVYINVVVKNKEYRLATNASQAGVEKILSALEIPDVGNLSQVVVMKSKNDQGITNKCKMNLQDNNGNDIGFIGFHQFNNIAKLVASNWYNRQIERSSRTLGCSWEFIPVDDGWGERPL
Lethal factor (Bacillus anthracis), sequence (P15917 whole entry, looked up): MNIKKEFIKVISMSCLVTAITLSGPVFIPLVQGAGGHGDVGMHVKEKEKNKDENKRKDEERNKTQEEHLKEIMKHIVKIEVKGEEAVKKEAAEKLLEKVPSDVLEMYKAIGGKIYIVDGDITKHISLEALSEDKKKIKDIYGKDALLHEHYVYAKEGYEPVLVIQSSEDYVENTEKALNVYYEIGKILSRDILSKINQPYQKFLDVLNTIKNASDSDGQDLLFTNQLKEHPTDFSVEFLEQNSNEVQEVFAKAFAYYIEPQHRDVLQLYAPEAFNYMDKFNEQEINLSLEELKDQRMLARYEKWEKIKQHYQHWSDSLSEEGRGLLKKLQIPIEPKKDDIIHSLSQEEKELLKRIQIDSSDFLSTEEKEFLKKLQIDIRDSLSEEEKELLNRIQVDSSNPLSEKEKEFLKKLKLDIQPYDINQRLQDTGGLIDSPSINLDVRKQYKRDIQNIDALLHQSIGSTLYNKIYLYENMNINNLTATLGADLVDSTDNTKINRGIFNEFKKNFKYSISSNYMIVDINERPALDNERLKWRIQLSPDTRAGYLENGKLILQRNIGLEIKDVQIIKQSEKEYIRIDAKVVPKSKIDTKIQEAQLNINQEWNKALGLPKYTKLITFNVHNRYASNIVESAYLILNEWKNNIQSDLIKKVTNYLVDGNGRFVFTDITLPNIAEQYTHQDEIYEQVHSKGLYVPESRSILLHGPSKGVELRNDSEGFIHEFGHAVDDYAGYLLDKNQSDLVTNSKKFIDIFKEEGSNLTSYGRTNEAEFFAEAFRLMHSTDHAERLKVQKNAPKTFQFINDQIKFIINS

CCCCCCCC(=O)OCC(O)CO (configuration not stated)
inactive: [1] -6.1% | [2] -0.1% | [3] -2%

C[C@]12CC[C@@H]3c4ccc(O)cc4CC[C@H]3[C@@H]1C[C@@H](O)[C@@H]2O[C@@H]1O[C@H](C(=O)O)[C@@H](O)[C@H](O)[C@H]1O
inactive: [1] -1.9% | [2] 0.2% | [3] -6.5%

COc1ccc2cc(C3(C)NC(=O)NC3=O)ccc2c1 (configuration not stated)
inactive: [1] -0.4% | [2] -0.4% | [3] 0.8%

O=C(CN1C(=O)c2ccccc2C1=O)Nc1cccc([N+](=O)[O-])c1
inactive: [1] -5.7% | [2] -0.9% | [3] -2%

Cc1csc(N)n1
inactive: [1] 0.3% | [2] 0.1% | [3] 3%

COc1ccc(CCN2C(=O)CSC2c2ccc(OC)c(OC)c2)cc1OC (configuration not stated)
inactive: [1] -3.4% | [2] 0.4% | [3] 6.7%

COc1ccc(C2N3CC4(C)CN2CC(C)(C3)C4)cc1OC (configuration not stated)
inactive: [1] -0.3% | [2] -1.6% | [3] -4.9%

CN(C)CCCN1c2ccccc2Sc2ccccc21
inactive: [1] -0.5% | [2] -0.5% | [3] -3.7%

O=C1CC(c2ccc(OCCCCCOc3ccc(C4CC(=O)NC4=O)cc3)cc2)C(=O)N1 (configuration not stated)
inactive: [1] 2.5% | [2] 1.1% | [3] 2.1%

CC(C)OC(=O)CC12CN3CN(C1)CC(CC(=O)OC(C)C)(C3)C2=O
inactive: [1] 1.8% | [2] -0.4% | [3] 6.1%

CC1(C)CC(C(CC(=O)N2CCCC2)Cc2ccccc2)CCO1 (configuration not stated)
inactive: [1] -0.7% | [2] 0.6% | [3] 3.1%

COc1cc(NC(=S)NC(=O)c2cccs2)ccc1NC(=O)C(C)C
inactive: [1] -2.2% | [2] 0.1% | [3] -4%

C[C@H](NC(=O)Nc1ccccc1F)C(=O)O
inactive: [1] -3.8% | [2] -0.3% | [3] -3.2%

Clc1ccc(CCNc2ncnc3nc[nH]c23)cc1
inactive: [1] 4.5% | [2] 0.1% | [3] -3.1%
